The results in this text go back to PubChem BioAssay (Tox21).

A number with no mark means an inactive call. Inconclusive results are not listed. Active and inactive are the calls of the source. Unless noted, the call rests on the fitted dose curve.

Experiment [1] can be described thus: Nuclear factor erythroid 2-related factor 2/antioxidant responsive element (Nrf2/ARE) small molecule agonists: qHTS cell viability counter screen in human keratinocytes (AID 1919968; active means well fitted curve in the direction sought with a large enough effect in the repeat runs; an effect the other way counts as inactive or inconclusive; further: nearly all actives have a fitted effect of over 55% in size; further: potency means the concentration at half of the fitted maximal effect). The gist of the method:
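In human HaCaT keratinocytes stably expressing an ARE-driven luciferase, compound exposure lasted 23 h at 37 C under 5% CO2. Viable cells are quantified with a protease-based fluorogenic reagent (CellTiter-Fluor) read 1 h after addition.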

Experiment [2] can be described thus: Nuclear factor erythroid 2-related factor 2/antioxidant responsive element (Nrf2/ARE) small molecule agonists: luciferase reporter gene qHTS assay in human keratinocytes (AID 1919969; further: nearly all actives have a fitted effect of over 35% in size; further: potency means the concentration at half of the fitted maximal effect). (In general: Reporter assays use an easily measured gene product as a stand-in for the process of interest.)
For experiment [3], the target named is Gonadotropin-releasing hormone receptor (Homo sapiens) (UniProt P30968). Briefly: Human gonadotropin-releasing hormone receptor (GnRHR) small molecule agonists, calcium flux assay in GnRHR-HEK293 cells (AID 1920063). Further: nearly all actives have a fitted effect of over 35% in size. A digest of the protocol:
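Intracellular calcium rise is the read-out: engineered human GnRHR HEK293 cells, dye-loaded, are exposed to DMSO-dissolved compounds and fluorescence at Ex/Em 480/540 is tracked for 3 min.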
On the technique in general: A change in cytosolic calcium serves as a functional read-out for many receptors and channels.

Experiment [4] addresses KiSS-1 receptor (Homo sapiens) (UniProt Q969F8). Briefly: Human kisspeptin (KISS1R) small molecule agonists, calcium flux assay in KISS1R-HEK293 cells (AID 1920064; active means well fitted curve in the direction sought with a large enough effect in the repeat runs; an effect the other way counts as inactive or inconclusive). A digest of the protocol: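 Concentration-response testing used 15 concentrations in triplicate on human KISS1R-expressing HEK293 cells. Calcium-dependent fluorescence (Ex/Em 480/540) was followed kinetically for 3 min after compound transfer.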

A short description of experiment [5]: G protein-coupled receptor (GPCR) small molecule agonists, calcium flux assay: HEK293 wild type cell line counter screen (AID 1920065). A digest of the protocol:
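Fluorescence intensity signals activation. After overnight (18 h) culture and a 1 h calcium dye load at 37 C, compounds are added by pin tool and the plate read at 480/540 nm for 3 min in 1 s steps.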

Experiment [6] can be described thus: p53 small molecule agonists, cell-based qHTS assay with rat liver microsomes (AID 1963578). A digest of the protocol: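 Agonist mode in p53RE-bla reporter cells, with compounds co-incubated 16 h at 37 C alongside 0.5 mg/mL rat liver microsomes and 0.5 mg/mL NADPH (final), followed by a 2 h LiveBLAzer detection step.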
(Quantitative high-throughput screening tests each substance at several concentrations.)

A short description of experiment [7]: p53 small molecule agonists, cell-based qHTS assay with rat liver microsomes: qHTS cell viability counter screen (AID 1963580). Further: nearly all actives have a fitted effect of over 45% in size. The gist of the method:
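After the beta-lactamase ratio was read, CellTiter-Glo was added to the same wells and luminescence measured at 30 min; cells had been treated 16 h at 37 C with compounds, rat liver microsomes and NADPH (0.5 mg/mL final each).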

Experiment [8] can be described thus: p53 small molecule agonists, cell-based qHTS assay: qHTS cell viability counter screen (AID 1963581). Further: nearly all actives have a fitted effect of over 45% in size. A digest of the protocol:
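Luminescence from CellTiter-Glo, reflecting ATP content, serves as the cytotoxicity measure; it is taken after the 2 h reporter substrate step in HCT-116 p53RE-bla cells dosed for 16 h at 37 C.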

The nature of experiment [9]: p53 small molecule agonists, cell-based qHTS assay (AID 1963582; active means well fitted activation curve with a large enough effect in the signal ratio in the repeat runs, not every such curve was filed as active; the % refers to the signal ratio). A digest of the protocol: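 After plating, p53RE-bla cells sat 5 h in the incubator; compounds or DMSO vehicle were pinned in; a 16 h incubation at 37 C followed; FRET substrate was added and, 2 h later at RT, fluorescence was measured.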
A short description of experiment [10]: cAMP Responsive Elements (CRE) small molecule agonists, cell-based qHTS assay (AID 1963590). The gist of the method:
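Compound exposure lasted 3 h at 37 C/5% CO2 in CRE-bla HEK 293T cells grown in assay medium with 10% dialyzed FBS and 25 mM HEPES. Reporter signal came from LiveBLAzer B/G FRET substrate, 2 h, room temperature.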

Experiment [11] is described as follows: cAMP Responsive Elements (CRE) small molecule antagonists, cell-based qHTS assay (AID 1963591; active means well fitted inhibition curve with a large enough effect in the signal ratio in the repeat runs, not every such curve was filed as active; the % refers to the signal ratio). A digest of the protocol:
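Stimulation used NKH477 at a final 0.25 uM for 3 h in compound-treated CRE-bla HEK293T cells, seeded 18 h beforehand. Reporter activity was measured with LiveBLAzer B/G FRET substrate after 2 h at room temperature.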

Experiment [12] deals with Beta-2 adrenergic receptor (Homo sapiens) (UniProt P07550). In words: Adrenergic beta2 receptor (ADRB2) small molecule antagonists, cell-based qHTS assay (AID 1963592). Further: series mostly up to about 92 µM; nearly all actives have a fitted effect of over 50% in size. A digest of the protocol:
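Assay format: CHO-ADRB2 cells, 18-20hr seeding at 37C/5% CO2, then compound plus 1nM isoproterenol agonist mix for 0.5hr RT. Homogeneous time-resolved fluorescence cAMP detection after 1hr, expressed as 665/615 nm ratio.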

Experiment [13] has the same target. In words: Adrenergic beta2 receptor (ADRB2) small molecule agonists, cell-based qHTS assay (AID 1963593).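 Further: CHO cells stably overexpressing human ADRB2.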 A digest of the protocol: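 CHO cells stably over-expressing ADRB2 were plated overnight at 37C, then dosed with compounds plus a stimulation mix containing 100uM IBMX and 25uM Ro-20-1724 for 0.5hr at room temperature. cAMP was measured by HTRF competition, 1hr.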

Experiment [14] addresses D(2) dopamine receptor (Homo sapiens) (UniProt P14416). Briefly: Dopamine D2 receptor (DRD2) small molecule agonists, cell-based qHTS assay (AID 1963594). Further: nearly all actives have a fitted effect of over 35% in size. A digest of the protocol: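 HEK293 cells stably expressing human DRD2, pre-treated with PDE inhibitor Ro20-1724 (0.1 mM final) and compound 10 min at room temperature, then stimulated with NKH477 (200nM […]) for 30 min. cAMP read by HTRF (665/620 nm).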

For experiment [15] the target is unchanged. Briefly: Dopamine D2 receptor (DRD2) small molecule antagonists, cell-based qHTS assay (AID 1963595; active means well fitted inhibition curve with a large enough effect in the signal ratio in the repeat runs, with a control signal flat; the % refers to the signal ratio). A digest of the protocol:
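HEK293 cells stably expressing DRD2 were preincubated with 0.1 mM Ro20-1724, then with compound for 10 min at room temperature. Cells were stimulated with 200 nM NKH477 plus 12 nM quinpirole for 30 min, and cAMP was read by HTRF.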

Experiment [16] concerns the target 5-hydroxytryptamine receptor 2A (Homo sapiens) (UniProt P28223). In words: 5-hydroxytryptamine receptor 2A (HTR2A) small molecule antagonists, cell-based qHTS assay (AID 1963586). Further: nearly all actives have a fitted effect of over 45% in size. The gist of the method:
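CHO cells stably expressing human HTR2A were plated for 18 h at 37 C, then loaded with calcium dye for 1 h. Compounds were preincubated 5 min at room temperature before DOI (4 nM solution) was added. Kinetic fluorescence was read for 3 min.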

The target in experiment [17] is Muscarinic acetylcholine receptor M1 (Homo sapiens) (UniProt P11229). Briefly: Cholinergic receptor muscarinic 1 (CHRM1) small molecule antagonists, cell-based qHTS assay (AID 1963588). Further: nearly all actives have a fitted effect of over 40% in size. Further: potency means the concentration at half of the fitted maximal effect. The gist of the method:
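Compounds were tested at 15 concentrations in three independent runs. Dye-loaded CHRM1-CHO cells were exposed 5 min at room temperature before stimulation by acetylcholine added at 50nM. Intracellular calcium was read kinetically on FDSS for 3 min.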

For experiment [18] the target is unchanged. Briefly: Cholinergic receptor muscarinic 1 (CHRM1) small molecule agonists, cell-based qHTS assay (AID 1963589). Further: nearly all actives have a fitted effect of over 35% in size. A digest of the protocol: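 Fluorescent calcium dye reports M1 activation in stably transfected CHO cells. Compounds, 15 concentrations, added after 1 h dye loading at 37 C; kinetic reading at 1 sec intervals.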
A short description of experiment [19]: p53 small molecule agonists, cell-based qHTS assay with human liver microsomes: qHTS cell viability counter screen (AID 1963579). Further: nearly all actives have a fitted effect of over 45% in size. The gist of the method:
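Metabolically activated exposure: compounds, human liver microsomes and NADPH (0.5 mg/mL final apiece) were added to p53RE-bla cells seeded 5 h earlier, left 16 h at 37 C, and then assessed for viability by CellTiter-Glo luminescence.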

The target in experiment [20] is 5-hydroxytryptamine receptor 2A (Homo sapiens) (UniProt P28223). Briefly: 5-hydroxytryptamine receptor 2A (HTR2A) small molecule agonists, cell-based qHTS assay (AID 1963587). Further: nearly all actives have a fitted effect of over 30% in size. A digest of the protocol: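 CHO cells stably expressing human HTR2A, plated 18 h, loaded with calcium dye 1 h at 37 C. Agonist mode: compounds added and intracellular calcium fluorescence recorded kinetically for 2 min at 1 sec intervals.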
Sequence of 5-hydroxytryptamine receptor 2A (Homo sapiens) (P28223 whole entry, looked up): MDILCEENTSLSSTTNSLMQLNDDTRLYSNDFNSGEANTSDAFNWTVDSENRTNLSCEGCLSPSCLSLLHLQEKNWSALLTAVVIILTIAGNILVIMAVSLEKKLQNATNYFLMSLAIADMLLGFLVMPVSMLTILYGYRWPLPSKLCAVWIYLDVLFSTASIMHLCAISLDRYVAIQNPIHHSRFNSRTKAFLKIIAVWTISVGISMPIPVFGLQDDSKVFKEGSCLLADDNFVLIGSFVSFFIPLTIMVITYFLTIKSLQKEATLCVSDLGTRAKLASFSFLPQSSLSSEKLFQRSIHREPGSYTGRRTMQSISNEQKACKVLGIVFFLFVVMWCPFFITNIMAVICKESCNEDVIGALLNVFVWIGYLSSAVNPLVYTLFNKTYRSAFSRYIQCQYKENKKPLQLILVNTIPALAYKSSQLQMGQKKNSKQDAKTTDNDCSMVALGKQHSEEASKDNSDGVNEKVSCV

Sequence of Gonadotropin-releasing hormone receptor (Homo sapiens) (P30968 whole entry, looked up): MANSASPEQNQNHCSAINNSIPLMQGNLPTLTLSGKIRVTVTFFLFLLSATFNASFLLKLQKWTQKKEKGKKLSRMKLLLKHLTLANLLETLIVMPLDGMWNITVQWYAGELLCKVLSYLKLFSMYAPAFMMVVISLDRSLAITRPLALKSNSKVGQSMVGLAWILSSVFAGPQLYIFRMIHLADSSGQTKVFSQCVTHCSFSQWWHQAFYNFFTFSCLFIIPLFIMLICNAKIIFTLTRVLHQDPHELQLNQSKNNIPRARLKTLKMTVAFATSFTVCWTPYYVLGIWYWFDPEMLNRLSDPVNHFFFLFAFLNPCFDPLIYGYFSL
Sequence of Muscarinic acetylcholine receptor M1 (Homo sapiens) (P11229 whole entry, looked up): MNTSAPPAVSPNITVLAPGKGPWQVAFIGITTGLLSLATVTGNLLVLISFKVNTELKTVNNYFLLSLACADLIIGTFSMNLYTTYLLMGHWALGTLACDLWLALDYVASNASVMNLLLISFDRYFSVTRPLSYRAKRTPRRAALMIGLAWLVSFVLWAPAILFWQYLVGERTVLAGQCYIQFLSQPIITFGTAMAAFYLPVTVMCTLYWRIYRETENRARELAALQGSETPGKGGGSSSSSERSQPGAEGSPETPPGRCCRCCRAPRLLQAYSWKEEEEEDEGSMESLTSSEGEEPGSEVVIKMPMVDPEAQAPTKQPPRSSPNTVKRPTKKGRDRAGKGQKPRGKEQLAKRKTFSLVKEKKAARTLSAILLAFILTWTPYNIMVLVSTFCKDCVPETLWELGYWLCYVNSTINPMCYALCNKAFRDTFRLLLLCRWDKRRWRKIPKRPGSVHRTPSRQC
Sequence of Beta-2 adrenergic receptor (Homo sapiens) (P07550 whole entry, looked up): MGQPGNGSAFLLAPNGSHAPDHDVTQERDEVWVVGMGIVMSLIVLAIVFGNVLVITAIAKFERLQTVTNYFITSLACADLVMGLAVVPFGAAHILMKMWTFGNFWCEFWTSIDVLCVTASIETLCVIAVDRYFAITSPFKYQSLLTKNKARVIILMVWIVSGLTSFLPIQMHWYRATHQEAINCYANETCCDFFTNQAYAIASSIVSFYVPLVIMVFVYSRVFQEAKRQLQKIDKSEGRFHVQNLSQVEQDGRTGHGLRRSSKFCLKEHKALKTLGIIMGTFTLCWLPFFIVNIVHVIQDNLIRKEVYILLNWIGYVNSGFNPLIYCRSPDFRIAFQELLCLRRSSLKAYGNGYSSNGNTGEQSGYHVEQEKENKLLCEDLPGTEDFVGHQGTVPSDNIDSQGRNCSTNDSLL
Sequence of D(2) dopamine receptor (Homo sapiens) (P14416 whole entry, looked up): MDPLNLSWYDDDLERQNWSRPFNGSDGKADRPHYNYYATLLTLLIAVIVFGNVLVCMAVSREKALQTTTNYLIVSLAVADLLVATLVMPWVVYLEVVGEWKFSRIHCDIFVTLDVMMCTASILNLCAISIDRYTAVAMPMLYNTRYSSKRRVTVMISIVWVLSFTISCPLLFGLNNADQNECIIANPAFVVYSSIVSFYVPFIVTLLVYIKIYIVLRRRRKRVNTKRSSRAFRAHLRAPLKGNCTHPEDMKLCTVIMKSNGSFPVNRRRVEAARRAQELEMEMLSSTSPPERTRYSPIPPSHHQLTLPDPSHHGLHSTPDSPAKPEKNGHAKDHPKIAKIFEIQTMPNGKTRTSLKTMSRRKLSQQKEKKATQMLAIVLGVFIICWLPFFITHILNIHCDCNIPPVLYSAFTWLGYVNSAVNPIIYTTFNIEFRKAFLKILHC
Sequence of KiSS-1 receptor (Homo sapiens) (Q969F8 whole entry, looked up): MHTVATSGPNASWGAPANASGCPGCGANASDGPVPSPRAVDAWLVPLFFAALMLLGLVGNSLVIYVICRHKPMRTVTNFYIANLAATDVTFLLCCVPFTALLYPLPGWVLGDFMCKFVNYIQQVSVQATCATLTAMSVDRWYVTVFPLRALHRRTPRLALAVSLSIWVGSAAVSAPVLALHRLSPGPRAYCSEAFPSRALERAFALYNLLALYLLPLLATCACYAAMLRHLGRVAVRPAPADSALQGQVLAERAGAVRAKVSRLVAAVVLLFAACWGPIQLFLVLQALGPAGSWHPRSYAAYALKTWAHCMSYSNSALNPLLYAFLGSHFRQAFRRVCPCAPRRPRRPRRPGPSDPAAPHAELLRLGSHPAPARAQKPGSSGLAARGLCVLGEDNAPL

`CCC[C@@H]1C[C@@H](C(=O)N[C@@H]([C@H]2O[C@H](SC)[C@H](O)[C@@H](O)[C@H]2O)[C@@H](C)O)N(C)C1`: the Potency result in experiment [1], in experiment [2], in [3], in [4], in experiment [5] and in [6] was “inactive” throughout. Besides, the Potency result in experiment [7], in experiment [8], in experiment [9], in experiment [10], in experiment [11] and in experiment [12] was “inactive” throughout. For the same molecule, the Potency result in [13], in experiment [14] and in experiment [15] was “inactive” throughout.
For the molecule `O=c1[nH]sc2ccccc12`, the results for the Potency in experiment [1] and in experiment [2] were 24.3 µM (active) and 12.2 µM (active), respectively. For the same molecule, the Potency result in experiment [3], in experiment [4], in experiment [5], in [6], in experiment [8] and in experiment [9] was “inactive” each time. Besides, the Potency result in [16], in experiment [17], in [18], in experiment [13] and in [15] was “inactive” in each case.
For `C=C1c2cccc(O)c2C(O)=C2C(=O)[C@]3(O)C(O)=C(C(N)=O)C(=O)[C@@H](N(C)C)[C@@H]3[C@@H](O)[C@H]12`, the Potency result in experiment [1], in experiment [2], in experiment [3], in experiment [4], in experiment [5] and in experiment [19] was “inactive” in each case. Besides, the Potency entry in [7], in [8], in experiment [9], in experiment [16], in experiment [20] and in experiment [17] was “inactive” in each case. Besides, the Potency entry in experiment [18], in [10], in [11], in experiment [12], in experiment [14] and in experiment [15] was “inactive” throughout.
Consider `CCn1c(=O)c2c(nc(/C=C/c3ccc(OC)c(OC)c3)n2C)n(CC)c1=O`, for which the Potency entry in experiment [1], in [2], in [3], in experiment [4], in experiment [5] and in experiment [6] was “inactive” in each case. The Potency result in [7], in [8], in experiment [9], in experiment [20], in [17] and in [18] was “inactive” in each case. Besides, the Potency entry in experiment [11], in experiment [14] and in experiment [15] was “inactive” in each case.
As to `CC1CCC(=O)C1=O` (configuration not stated), the Potency entry in [1], in [2], in [3], in [4], in [5] and in [19] was “inactive” throughout. The Potency entry in experiment [7], in experiment [8], in [16], in [20], in [17] and in experiment [18] was “inactive” in each case. Also, the Potency result in [10], in experiment [11] and in [12] was “inactive” each time.
Consider `O=c1[nH]c2ccc(S(=O)CCN3CCC(Cc4ccc(F)cc4)CC3)cc2o1` (configuration not stated), for which the Potency entry in experiment [1], in experiment [3], in experiment [4], in experiment [5], in experiment [6] and in experiment [7] was “inactive” throughout. Also, the Potency entry in experiment [9], in experiment [16], in experiment [18], in [12] and in experiment [13] was “inactive” in each case. In addition, the Potency in experiment [2] was 61.1 µM (active); in [17], 14.9 µM (active).
Take `CCO[Si](CCCS)(OCC)OCC`: the Potency entry in experiment [1], in experiment [2], in [3], in experiment [4], in experiment [5] and in experiment [6] was “inactive” each time. Further, the Potency entry in experiment [8], in experiment [9], in experiment [16], in [20], in experiment [17] and in experiment [18] was “inactive” each time. Further, the Potency entry in experiment [10], in [11], in experiment [12], in experiment [13], in experiment [14] and in [15] was “inactive” in each case.
